Data published in PubChem BioAssay (NCI).
About 83,000 compounds went through this panel and 20% of them were active in at least one assay; those are over-represented in the sample as a whole.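 Treatment: one concentration, 48 hours, 96-well format. Scoring: percent growth, with anything below 10 considered active.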 A number with no mark means an inactive call. Calls of active or inactive are those of the source.

Legend:
Experiment in all cases: NCI-60 one-dose screen, 48 h (100 = growth as untreated, 0 = no growth, -100 = all killed)
Conditions in all cases: 10 µM unless noted
[1] = tested on: HCT-15 colon
[2] = tested on: HT29 colon
[3] = tested on: SNB-75 CNS
[4] = tested on: SNB-19 CNS
[5] = tested on: U251 CNS
[6] = tested on: PC-3 prostate
[7] = tested on: SK-MEL-5 melanoma
[8] = tested on: UACC-62 melanoma
[9] = tested on: LOX IMVI melanoma
[10] = tested on: SK-MEL-28 melanoma

Compound | growth [1] | growth [2] | growth [3] | growth [4] | growth [5] | growth [6] | growth [7] | growth [8] | growth [9] | growth [10]
O=C1/C(=C/c2ccccc2[N+](=O)[O-])COc2ccc(O)cc21 | -8.7% (active) | -20.8% (active) | 43.2% | 62.7% | 7.41% (active) | 4.19% (active) | 59.1% | 2.16% (active) | -66.1% (active) | -5.79% (active)
O=C(O)c1cccc(N/C=C/C(=O)c2cc3cc(Br)ccc3oc2=O)c1 | 93.2% | 108% | 83.7% | 94% | 96.9% | 93.8% | 97.7% | 94.2% | 97.9% | 104%
COc1ccc2c(c1)c(-c1nc(-c3cn(C)c4ncccc34)cs1)cn2CCO | 61.1% | 75.3% | 91.3% | 90.2% | 78.5% | 69.1% | 74.2% | 80.4% | 59.3% | 86%
CCOC(=O)N1CCN(S(=O)(=O)c2oc(-c3ccc(Cl)cc3)nc2C#N)CC1 | -8.32% (active) | 79.3% | 87.9% | 98.3% | 95.9% | 93% | 97.4% | 98.8% | 10.8% | 105%
COc1cc2cc(NCc3ccc(OC(F)F)cc3)nc(C)c2cc1OC | 59.9% | 25.7% | 88.1% | 66.2% | 62.3% | 64.5% | 68.3% | 47% | 27.7% | 72.7%
NC(CSC(c1ccccc1)(c1ccccc1)c1ccc2c(c1)OCO2)C(=O)O (stereo not drawn) | 25.4% | -5.15% (active) | 30.8% | 37.7% | -7.2% (active) | 18.7% | 8.31% (active) | 25.4% | 28.5% | 47.4%
C=CC(=O)NCCOc1cccc(Nc2cc(NCCCNC(=O)C3CCC3)c(Br)cn2)c1 | 1.43% (active) | -15.2% (active) | -69.2% (active) | 5.36% (active) | 0.984% (active) | 5.12% (active) | -41.4% (active) | -34.7% (active) | -25.3% (active) | -11.9% (active)
COc1cc2c(c(OC)c1OC)C(=O)N[C@@H]1[C@@H](O)[C@@H](O)[C@H](O)C[C@@H]21 | 104% | 107% | 102% | 99% | 98.9% | 96.5% | 104% | 94.1% | 97.7% | 111%
O=C1C(Cl)=C(NCCN2CCOCC2)C(=O)c2ncccc21 | -38% (active) | -27.6% (active) | 88.3% | 17.3% | 29.6% | 38.1% | -94.1% (active) | -51.2% (active) | -57.3% (active) | -84.3% (active)
CCOC(=O)/C=C/c1c(C)[nH]c(=O)[nH]c1=O | 21.3% | 31.4% | 110% | 93.4% | 81.2% | 80.9% | 90.7% | 87.6% | 82.6% | 117%
O=C(CCCCl)NNc1nccc(Nc2ccc(S(=O)(=O)Nc3ccncc3)cc2)n1 | 103% | 102% | 93.2% | 106% | 103% | 93% | 105% | 102% | 98% | 107%
C=CCn1c(SCC(=O)Nc2ccc(C(=O)/C=C/c3cc(OC)c(OC)c(OC)c3)cc2)nnc1-c1cc(-c2ccc(OC)cc2)nc2ccccc12 | 83.4% | 101% | 85.1% | 90.3% | 88.3% | 80% | 94.9% | 90.1% | 94.9% | 101%
Cc1cc(N2CCCCC2)nc(N2CCN(CC(=O)Nc3ccc4c(ccn4Cc4ccccc4)c3)CC2)n1 | 48.1% | 12.4% | 66.4% | 70% | 40.3% | 38.7% | 57.6% | 56.5% | 60.7% | 73.7%
Cc1cccc(-n2c(C)nc3ccc(N4CCCNC4=O)cc3c2=O)c1 | 113% | 106% | 103% | 98.2% | 93.4% | 100% | 102% | 97.3% | 97.7% | 112%
O=C(/C=C/C12c3ccccc3C(c3ccccc31)C1C(=O)NC(=O)C12)c1ccc(F)cc1 (stereo not drawn) | -10.6% (active) | -3.81% (active) | 7.89% (active) | 10.6% | -44.4% (active) | 8.91% (active) | 10.8% | -55.6% (active) | -53.9% (active) | 6.45% (active)
COC(=O)c1c2c(c(C)[n+]([O-])c1C)C(=O)C=CC2=O | -64.8% (active) | 0.769% (active) | -49.1% (active) | -23.8% (active) | -40.8% (active) | 3.6% (active) | -98.5% (active) | -72.8% (active) | -86% (active) | -82.9% (active)
CCCCCCCC/C=C\CCCCCCCCOc1ccccc1CC(=O)NCC[N+]1(C)CCCCC1 | 102% | 9.78% (active) | 49.3% | 52.6% | 39% | 3.49% (active) | 86.5% | 53.8% | 75.7% | 84.2%
O=C(CBr)CN1C(=O)c2ccccc2C1=O | 110% | 99.9% | 93.5% | 115% | 101% | 102% | 111% | 102% | 94.7% | 101%
CC(C)CN1CC(C(=O)Nc2ccc3c(c2)-c2ccccc2C3)CC1=O (stereo not drawn) | 49.7% [50 µM] | 87.8% [50 µM] | 45.7% [50 µM] | 72.1% [50 µM] | 72.8% [50 µM] | 57.1% [50 µM] | 69.4% [50 µM] | 47.3% [50 µM] | 75.9% [50 µM] | 80% [50 µM]
CC1=NN(c2ccc(Cl)cc2)CC1(C)N=O (stereo not drawn) | 27.4% | 28.3% | 75.7% | 97.9% | 91.5% | 91.9% | 95.4% | 88.2% |  | 90.4%
O=C1/C(=C/c2ccc(C(F)(F)F)cc2)COc2ccc(O)c(O)c21 | -6.49% (active) | 8.23% (active) | 33.4% | 27.1% | -50.6% (active) | -36.1% (active) | 68.5% | 12.2% | -90.8% (active) | 72.1%
CCCCCCC(CCCC)COC(=O)c1ccc(Cl)cc1 (stereo not drawn) | 107% | 121% | 95% | 109% | 113% | 96.5% | 96.5% | 98.7% |  | 112%
